CFTR F508del cor: CFTR F508del correction in bronchial cells; CFBE cells, YFP halide quenching; stimulated with forskolin plus potentiator P3; % fluorescence drop versus neutral controls; activity (quench increase), % at 7.58 µM; 0.36% of 350,000 active; AID 720511;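 active = mean added fluorescence quench of at least 8% versus neutral control, with both replicates also reaching 8%; inconclusive = only one of the mean or replicate conditions met; inactive = mean below 8% and not both replicates reaching 8%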;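 also: cells transiently co-express mutant CFTR-F508del with the halide-sensitive YFP; corrector assay measuring rescue of mutant channel to the surface after 24 h compound exposure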
ALR H2O2 inh: human ALR oxidase inhibition via reduced H2O2; AID 485317; 3.8% of 290,000 active; purified ALR, DTT oxidation, H2O2 HRP-luminol luminescence; inhibition, % (test concentration not listed);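 active = mean replicate inhibition above about 79%, with every replicate also reaching it, limit read from the data; inconclusive = only one of the two criteria met; inactive = mean below limit and not every replicate reaching it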
Target sequence (P55789 whole entry, looked up): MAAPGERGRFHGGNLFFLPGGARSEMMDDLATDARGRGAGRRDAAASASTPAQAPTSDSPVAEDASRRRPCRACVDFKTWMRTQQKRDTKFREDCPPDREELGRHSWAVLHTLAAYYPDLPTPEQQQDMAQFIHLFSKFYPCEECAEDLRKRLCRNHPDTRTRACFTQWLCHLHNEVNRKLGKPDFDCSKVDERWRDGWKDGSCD
HIV Env fusion: HIV envelope-mediated fusion inhibition. HeLa-JRFL Env/CEM21 cell fusion, luciferase. inhibition, % at 12.3 µM. 1.1% of 360,000 active. AID 651610;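 active = mean replicate inhibition score of at least 50 and every replicate individually at or above 50; inconclusive = only one of the two criteria met; inactive = mean below 50 and not all replicates reaching 50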;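 also: 0% = plate neutral controls and 100% = maraviroc near 300 nM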
NSD2 inh: NSD2 (human) methyltransferase inhibition; O96028; NSD2 peptide methylation, AlphaScreen, 120 min; inhibition, % at 12.5 µM; 0.54% of 310,000 active; AID 743445; in the data active = inhibition above about 50%
PglD DTNB: blocks C. jejuni PglD acetyltransferase activity. purified PglD enzyme, DTNB colorimetric CoA detection. inhibition, % at 12.5 µM. 0.098% of 360,000 active. AID 602405; in the data active = inhibition above about 16%, passing the limit was not always enough; inconclusive = no clear call, values can overlap the other calls
Casp6 inh: inhibitors of human caspase-6; P55212; purified caspase-6, Z-VEID-R110 cleavage fluorescence; inhibition, % at 12.5 µM; 0.53% of 350,000 active;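 active = mean inhibition across replicates at least about 35%, with every replicate also reaching that limit, limit read from the data; inconclusive = only one of the two criteria met; inactive = neither criterion met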;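 also: 0% = median of neutral control wells and 100% = no fluorescence left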
Target sequence (P55212 24-179 limits assumed): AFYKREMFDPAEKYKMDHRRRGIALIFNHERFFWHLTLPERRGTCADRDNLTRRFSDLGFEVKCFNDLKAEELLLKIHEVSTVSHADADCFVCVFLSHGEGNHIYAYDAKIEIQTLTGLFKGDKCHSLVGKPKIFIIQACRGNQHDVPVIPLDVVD
Target sequence (P55212 194-293 limits assumed): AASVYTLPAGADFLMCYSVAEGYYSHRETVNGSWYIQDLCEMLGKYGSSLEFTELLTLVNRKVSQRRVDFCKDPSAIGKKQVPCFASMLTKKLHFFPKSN
AlphaScreen art: counter-screen for NSD2 inhibitors: AlphaScreen artifacts. AC35, µM (top dose mostly 10 µM), for inactives: top-dose activity change, negative = signal loss. shares compounds with NSD2 inh. AlphaScreen artifact counterscreen, preloaded methylated H4 peptide. 9.4% of 1,500 active; call rule not given here
An asterisk follows results filed as active; ? = inconclusive; . = no result given; [ ] = another dose, or the depositor's remark. Rows were chosen to be rich in hits. Some 4.1% of all compounds tested hit in one or more screens of this group.

SMILES	CFTR F508del cor	ALR H2O2 inh	HIV Env fusion	NSD2 inh	PglD DTNB	Casp6 inh	AlphaScreen art
N=C1/C(=C/c2coc3ccccc3c2=O)C(=O)N=C2SC(c3ccco3)=NN12	.	42	.	84*	-4	.	-3%
Cc1onc(-c2ccccc2)c1C(=O)Nc1ccccc1NC(=O)c1c(-c2ccccc2)noc1C	-1	-1	4	.	0	-2	.
S=C(NN=Cc1ccccn1)N(Cc1ccccn1)Cc1ccccn1	2	.	20	8	.	-10	.
S=C(Nc1ccc2nsnc2c1)N1CCCCC1	0	-51	.	61*	.	47*	9%
Cc1noc(NC(=O)c2ccccc2Cl)c1C#N	.	3	.	1	8	.	.
CCNc1ccccc(C(=O)/C=C/c2ccc3c(c2)OCO3)c1=O	.	41	.	66*	-2	.	-5%
CC(C)NC(=O)Nc1ccc2c(c1)C(=O)N(C)[C@H]1CC[C@H](CC(=O)NCC(F)(F)F)O[C@H]1CO2	3	.	2[16.7 µM]	.	5	.	.
O=C(C[C@@H]1CC[C@H]2[C@@H](COC[C@H](O)CN2CCC(F)(F)F)O1)NCc1ccc(Oc2ccccc2)cc1	-1	.	1[16.7 µM]	.	1	-1	.
CCN(CC)CCCN(Cc1cc2ccc(C)c(C)c2[nH]c1=O)C(=O)NC1CCCCC1	.	3	-85	63*	.	.	-7%
Cc1cc(Cl)ccc1OCCCC(=O)N1CCOCC1	.	-11	-14	72*	0	.	1%
Cc1ccc(N2CS(=O)(=O)/C(=C/N(C)C)C2=O)cc1	.	-4	-45	64*	-5	.	-1%
CCOC(=O)Cn1ncc(-c2ccccc2)c1N	.	36	-97	128*	-2	.	-1%
COc1ccc(OCC(=O)OCC(=O)N2CC(=O)Nc3ccccc32)cc1	0	-17	21	-1	-4	3	.
N#C[C@@H]1[C@@H](c2ccccc2C2=CCCCC2)[C@H](CO)N1C(=O)C1CCOCC1	1	.	.	.	.	-1	.
CCOc1cc(NC2CS(=O)(=O)CC2O)c(OCC)cc1NC(=O)c1ccccc1 (stereo unspecified)	.	89*	.	61*	0	.	-7%
COc1ccccc1-c1cn(CC[C@@H]2CC[C@@H](NC(=O)NC(C)C)[C@H](CO)O2)nn1	-2	.	0[16.7 µM]	.	2	1	.
COc1ccc(/C=N/NC(=O)c2ccn[nH]2)cc1COc1ccc(Cl)cc1	.	0	-173	11	2	.	.
O=C(CSc1ccccc1)Nc1ccc2c(c1)OCCO2	2	-6	-81	-1	8	2	.
O=C1C=CC(=O)c2c(O)c(N3CCN(CCO)CC3)c(Cl)c(O)c21	-8	.	-158	103*	.	93*	-5%
COc1ccc(NC(=O)N(C)C[C@H]2OCCCC[C@@H](C)Oc3ccc(NC(=O)Cc4ccccc4)cc3C(=O)N([C@H](C)CO)C[C@@H]2C)cc1	-2	.	-88[16.7 µM]	.	0	7	.
COC(=O)Nc1ccc2c(c1)N(C(=O)CCN(C)C)c1ccccc1CC2	-1	-19	1	105*	0	1	-3%
CCn1cnc2c1c(=O)n(CC(=O)O)c(=O)n2Cc1ccccc1	3	-5	1	113*	-4	-3	-1%
Cc1ccc(-c2nnnn2-c2ccc(C)cc2)cc1	0	2	14	2	.	0	.
COc1ccc(-c2cc(-c3cc(C)ccc3O)[nH]n2)cc1	-3	50	-10	-1	.	1	.
COC(=O)c1ccc(Cn2cnc3c(sc4nc(N5CCOCC5)c5c(c43)CCCC5)c2=O)o1	.	1	.	75*	-7	.	-8%
SMILES	CFTR F508del cor	ALR H2O2 inh	HIV Env fusion	NSD2 inh	PglD DTNB	Casp6 inh	AlphaScreen art
COCC(=O)Nc1ccc2c(c1)OC[C@@H](C)N(Cc1ccccc1OC)C[C@@H](C)[C@@H](OC)CN(C)C2=O	0	.	.	.	.	.	.
N#Cc1ccc(-c2ccco2)nc1SCc1ccccc1	.	.	-81	55*	5	.	-1%
COc1ccc(N/C=C2\CCc3ccccc3C2=O)cc1	-2	42	-84	95*	-7	0	-3%
O=C(CNC(=O)c1ccccc1F)NCCN1C(=O)S/C(=C\c2ccc3c(c2)OCO3)C1=O	-1	.	-19	1	-9	-1	.
Cc1c(C(=O)NCCNc2ncc(C(F)(F)F)cc2Cl)cccc1[N+](=O)[O-]	1	.	15	3	2	0	.
Cc1cc(N)n(-c2ccc(C)c(C)c2)n1	.	5	-33	-2	.	-1	.
CC(C)NC(=O)N(C)C[C@@H]1OCCCC[C@H](C)Oc2ccc(NC(=O)c3ccccc3)cc2C(=O)N([C@H](C)CO)C[C@H]1C	3	.	18[16.7 µM]	.	-1	-3	.
COc1ccc2c3c(cccc13)N(C)N=C2C	.	75	.	72*	-7	.	3%
O=C(Cn1cccc1C(=O)c1ccccc1)NCCc1ccc(Cl)cc1	-3	-2	8	1	-5	-1	.
Oc1cccc(C=NCc2ccccc2)c1	.	-17	-84	159*	1	.	9%
CC1(C)Cc2c(c(-c3ccco3)[nH]c(=O)c2C#N)CS1	.	-12	-15	94*	1	.	0%
CCCN1C[C@H](C)[C@H](OC)CN(C)C(=O)c2ccc(NC(=O)CC)cc2OC[C@H]1C	-1	.	.	.	.	.	.
Cc1ccc(S(=O)(=O)Nc2ccc3c(c2)C(=O)N([C@@H](C)CO)C[C@@H](C)[C@@H](CN(C)CC2CCCCC2)OCCCC[C@H](C)O3)cc1	0	.	-21[16.7 µM]	.	-2	1	.
O=C(CCCCCN1C(=O)C2C3C=CC(C3)C2C1=O)Nc1ccc2ncccc2c1 (stereo unspecified)	.	.	.	95*	.	.	-1%
CC(/C=C1\SC(=S)N(NS(=O)(=O)c2ccc(C)cc2)C1=O)=C\c1ccccc1	0	4	8	73*	-3	0	-11%
COc1ccccc1NC(=O)Nc1ccc2c(c1)C(=O)N(C)C[C@H](OC)[C@H](C)CN(C)[C@@H](C)CO2	-5	.	-9[16.7 µM]	.	-2	.	.
CCN(CC)CCCN(Cc1cc2cc3c(cc2[nH]c1=O)OCO3)C(=S)NCCCOC	0	-2	3	75*	0	-1	-2%
COC1=C(N)C(=O)c2nc(C)ccc2C1=O	6	.	-8	189*	.	56*	-1%
Cc1cc(=O)n(-c2ccc3ccccc3n2)[nH]1	.	9	-99	86*	-3	.	-5%
Cc1ccc(S(=O)(=O)N2CCCCCC2)cc1C(=O)Nc1cccnc1	-1	-7	11	-1	-2	4	.
Cc1ccc(OCc2cnc(Cl)s2)c(C)c1	1	-2	-64	52*	0	1	0%
CC(C)NC(=O)Nc1ccc2c(c1)C(=O)N([C@@H](C)CO)C[C@@H](C)[C@@H](CN(C)CC1CCCCC1)OCCCC[C@H](C)O2	1	.	15[16.7 µM]	.	4	0	.

Source: PubChem (Broad Institute)
